Values joined by “and” are separate entries in the source; they are usually repeats but may differ in a detail not shown here. Identical values can stand only once.
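Note: reported values are mean percent inhibition of GSK3B.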

Glycogen synthase kinase-3 beta (Homo sapiens), sequence (P49841 whole entry, looked up): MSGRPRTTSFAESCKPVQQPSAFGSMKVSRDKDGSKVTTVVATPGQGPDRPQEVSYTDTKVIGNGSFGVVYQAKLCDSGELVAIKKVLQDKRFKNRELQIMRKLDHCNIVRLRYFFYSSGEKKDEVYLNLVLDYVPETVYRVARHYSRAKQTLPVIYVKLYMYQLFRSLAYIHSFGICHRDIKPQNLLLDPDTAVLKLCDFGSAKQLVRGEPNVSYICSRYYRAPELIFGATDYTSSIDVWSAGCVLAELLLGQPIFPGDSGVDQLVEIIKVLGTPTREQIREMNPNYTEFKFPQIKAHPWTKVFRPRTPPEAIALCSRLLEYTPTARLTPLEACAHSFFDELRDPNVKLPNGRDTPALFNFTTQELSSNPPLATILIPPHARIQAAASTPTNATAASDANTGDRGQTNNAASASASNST

This assay has as its target Glycogen synthase kinase-3 beta (Homo sapiens) (UniProt P49841). Particulars: at 1 µM.
Turning to `CNC(=O)c1ncccc1Nc1nc(Nc2cc3c(cc2OC)CCCN3C(=O)CN(C)C)nc2[nH]ccc12`, the inhibition – broadly, how much of the control response was suppressed – turned out to be 14.6%.
With `Cc1ccc(-c2cc3c(NC(=O)C4CC4)ncnc3o2)cc1`, the inhibition worked out at 38.2%.
On to `CNC(=O)c1sc(-n2cnc3cc(OC)c(OC)cc32)cc1OCc1ccccc1C(F)(F)F`, for which the inhibition is 3.56%.
With `O=C(O[C@H]1CN[C@H](C#Cc2cc3ncnc(Nc4ccc5c(ccn5Cc5cc(F)ccc5F)c4)c3s2)C1)N1CCOCC1` the figure was 5.52%; with `CN1CCN(Cc2ccc(-c3cc4ncnc(Nc5ccc(OCc6cccc(F)c6)c(Cl)c5)c4s3)o2)CC1`, 4.12% and 11.3%.
For the molecule `CCn1c(-c2nonc2N)nc2cncc(C(=O)NCCNC)c21`, the inhibition is 42.3%.
Molecule `CCS(=O)(=O)c1ccc(OC)c(Nc2ncc(-c3cccc(F)c3)o2)c1` came in with an inhibition of 4.08%.
Consider `COC(=O)Nc1nc2cc(Oc3ccc(NC(=O)Nc4ccccc4)cc3)ccc2[nH]1`, for which the inhibition turned out to be 8.21%.
Molecule `COc1c(C(N)=O)cc(-c2ccc(Cl)cc2)cc1-c1ccc(S(N)(=O)=O)cc1` returned an inhibition of 2.65%.
In turn, `CC1(C)CC(n2cnc(-c3ccc(F)cc3)c2-c2ccnc(N)n2)CC(C)(C)N1` gave an inhibition of 6.07%.
With `CCCNc1cccc(-n2ncc3c(N/N=C/c4ccncc4)ncnc32)c1` the figure was 68.7%; with `CN(c1ccc(NC(=O)NCCN2CCOCC2)cc1)c1ccnc(Nc2ccc(CS(C)(=O)=O)cc2)n1`, 5.02%.
`CCOc1ccc2c(-c3ccnc(Nc4cc(OC)cc(C(F)(F)F)c4)n3)cnn2n1` gave an inhibition of 28%.
`COc1cccc(-n2ncc3c(N/N=C/c4ccc(C(=O)NCCN(C)C)cc4)ncnc32)c1`: the inhibition was found to be 79.4%.
Turning to `COc1ccc(-c2nn3ncccc3c2-c2ccnc(Nc3ccc(F)c(F)c3)n2)cc1`, the inhibition is 5%.
Take `Cc1c2ccc(N(C)c3ccnc(Nc4cccc(S(N)(=O)=O)c4)n3)cc2nn1C`: the inhibition came out at 10.7%.
The molecule `N#Cc1cccc(Nc2ncc(-c3ccccc3)o2)c1` yielded an inhibition of 16.9%.
Molecule `CC1=C(C(=O)Nc2ccc3[nH]ncc3c2)C(c2ccc(F)cc2)N=C(c2ccc(C(F)(F)F)nc2)N1` (stereo unspecified) yielded an inhibition of 4.71%.
Then `NS(=O)(=O)c1ccc(N/N=C2\C(=O)Nc3cccc(CCc4ccncc4)c32)cc1`, with 56.4%; and `O=C(O[C@H]1CN[C@H](C#Cc2cc3ncnc(Nc4ccc5c(cnn5Cc5ccccc5)c4)c3s2)C1)N1CCOCC1`, with 3.77%.
On to `CS(=O)(=O)Nc1ccc(-c2cc(-c3ccccc3)cc(C(N)=O)c2N)cc1`, for which the inhibition was determined as 3.26%.
Molecule `FC(F)(F)CNc1nccc(-c2cnn3ncccc23)n1` showed an inhibition of 6.02%.
With `CS(=O)(=O)CCNCc1ccc(-c2ccc3ncnc(Nc4ccc(OCc5ccccc5)cc4)c3c2)o1` the figure was 3.37%.
Turning to `CN(C)CCNC(=O)Nc1ccc(N(C)c2ccnc(Nc3ccc(CS(C)(=O)=O)cc3)n2)cc1`, the inhibition came to 4.47%.
`NC(=O)c1ccc2c(-c3ccnc(NCCCO)n3)c(-c3ccc(F)cc3)nn2c1` came in with an inhibition of 41.3%.
With `c1ccc(-c2n[nH]cc2-c2ccnc(-c3ccc(OCCn4ccnc4)cc3)c2)nc1`, the inhibition came to 4.83%.
`c1cnn2ncc(-c3ccnc(NCCCN4CCOCC4)n3)c2c1` yielded an inhibition of 13%.
`CN1CCC(n2cnc(-c3ccc(F)cc3)c2-c2ccnc(NCCO)n2)CC1` yielded an inhibition of 7.21%.
The molecule `COc1cc(N2CCN(C(C)C)CC2)ccc1Nc1nc(Nc2cccc3ncccc23)c2cc[nH]c2n1` registered an inhibition of 5.17%.
With `COc1ccc(Nc2ncc(-c3ccccc3)o2)cc1OC` the figure was 33%; with `CC1=C(C(=O)Nc2ccc3[nH]nc(C)c3c2)C(c2ccc(C(F)(F)F)cc2)CC(=O)N1` (stereo unspecified), 10.3%.

The values above are taken from ChEMBL document CHEMBL1961873, “Compounds: GSK PKIS; Assays: Nanosyn kinase panel” (2012).
